Key:
Details in all cases: concentration: 1 μM, replicates: in singlicate; n = 1
[1] = tested on: RPS6KA5(Kin.Dom.2-C-terminal)
[2] = tested on: T1, RSK1(Kin.Dom.1-N-terminal)
T1 construct: gene RPS6KA1

[3] = tested on: T2, RSK1(Kin.Dom.2-C-terminal)
T2 construct: gene RPS6KA1

[4] = tested on: T3, RSK2(Kin.Dom.1-N-terminal)
T3 construct: gene RPS6KA3

[5] = tested on: T4, RSK2(Kin.Dom.2-C-terminal)
T4 construct: gene RPS6KA3

[6] = tested on: T5, RSK3(Kin.Dom.1-N-terminal)
T5 construct: gene RPS6KA2

[7] = tested on: T6, RSK3(Kin.Dom.2-C-terminal)
T6 construct: gene RPS6KA2

[8] = tested on: T7, RSK4(Kin.Dom.1-N-terminal)
T7 construct: gene RPS6KA6

[9] = tested on: T8, RSK4(Kin.Dom.2-C-terminal)
T8 construct: gene RPS6KA6

S6K1 = tested on: S6K1
SBK1 = tested on: SBK1
SGK2 = tested on: SGK2
SGK3 = tested on: SGK3
SGK = tested on: SGK
SIK2 = tested on: SIK2
SIK = tested on: SIK
SLK = tested on: SLK
SNARK = tested on: T9, SNARK
T9 construct: gene NUAK2

SNRK = tested on: SNRK
SRC = tested on: SRC
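Further: KINOMEscan kinase panel screen.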

Row | SMILES | %Inh [1] | %Inh [2] | %Inh [3] | %Inh [4] | %Inh [5] | %Inh [6] | %Inh [7] | %Inh [8] | %Inh [9] | %Inh (S6K1) | %Inh (SBK1) | %Inh (SGK2) | %Inh (SGK3) | %Inh (SGK) | %Inh (SIK2) | %Inh (SIK) | %Inh (SLK) | %Inh (SNARK) | %Inh (SNRK) | %Inh (SRC)
1 | Cc1cc(N2CCC(NS(=O)(=O)c3ccc(F)cc3)CC2)nc(Nc2cccc(C#N)c2)n1.O=C(O)C(F)(F)F [GSK1653537] | 0% | 7% | 0% | 3% | 20% | 18% | 0% | 62% | 10% | 0% | 0% | 0% | 0% | 0% | 0% | 0% | 13% | 0% | 0% | 5%
2 | CC(C)(C)OC(=O)NC1CCCN(c2cc(-c3ccc4c(N)n[nH]c4c3)nc(N)n2)C1 (stereo not shown) [GSK2286096] | 0% | 26% | 0% | 27% | 100% | 0% | 0% | 36% | 23% | 2% | 15% | 0% | 44% | 0% | 0% | 0% | 0% | 0% | 3% | 0%
3 | Fc1cccc(COc2ccc(Nc3ncnc4nn5ccccc5c34)cc2Cl)c1 [GW689066] | 0% | 4% | 0% | 0% | 0% | 0% | 0% | 0% | 0% | 0% | 2% | 0% | 0% | 0% | 0% | 0% | 2% | 0% | 0% | 0%
4 | Cl.c1ccc(Cn2ncc3cc(Nc4ncnc5ccccc45)ccc32)cc1 [GW273749] | 5% | 11% | 3% | 0% | 0% | 0% | 0% | 0% | 17% | 4% | 7% | 0% | 0% | 0% | 0% | 0% | 0% | 10% | 0% | 10%
5 | COc1cc2c(Nc3cccc(NC(=O)c4ccccc4)c3)ncnc2cc1OCCCN1CCOCC1 [GSK223810] | 0% | 2% | 0% | 18% | 20% | 13% | 11% | 20% | 14% | 0% | 34% | 13% | 1% | 0% | 7% | 0% | 0% | 0% | 0% | 94.7%

Reference: paper PMC5540273 (PLoS ONE, 2017)
